# PubChem BioAssay (NCATS)
# Results filed as inconclusive are left out. Entries that show only a call come without a potency. Unmarked numbers belong to inactive results. The source made the active and inactive calls. Unless noted, calls come from the whole dose curve; as a rule, active = well fitted curve in the direction sought with a large enough effect; inconclusive = small, poorly fitted or top-dose-only effect, or another doubt; inactive = no such curve, though single readings can be large; an effect the other way counts as inactive or inconclusive.
# Columns and labels:
# [1] = Primary qHTS for inhibitors of La Crosse Virus (LACV) - induced cell death in SH-SY5Y cells (AID 1508616); settings: SH-SY5Y LACV cytopathicity rescue, ATP luminescence, 6 d; series mostly up to 4.29 µM;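 note: top concentration of the series differs between compounds; higher means more rescue of cells from virus-induced death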
# Method in brief: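 Rescue of virus-induced death was read as ATPLite luminescence after 6 days at 37C, scaled between DMSO wells with LACV and without virus. Cells were SH-SY5Y, 6000/well, infected at 0.01 MOI after compound addition.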
# [2] = A High-Content qHTS Against Drug Library for the Identification of Small Molecules that Inhibit DYT1 Early Onset Primary Dystonia-Associated Cell Pathology (AID 1645839; calls by dose curve); settings: HEK293 Flp-In EGFP-delE TorsinA, punctate imaging, 48 h; series mostly up to 46.1 µM
# Method in brief: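 High-content imaging quantified EGFP-TorsinA mislocalization in HEK293-derived cells inducibly expressing DYT1 mutant torsinA, after 48 h exposure to compound given together with tetracycline induction. Cell count served as a toxicity channel alongside %pathology.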
# [3] = target: Cytochrome P450 2D6 (Homo sapiens) (UniProt P10635); assay: Cytochrome P450 family 2 subfamily D member 6 (CYP2D6) small molecule antagonists: luciferase biochemical (cell-free) qHTS assay (AID 1645840; active = well fitted curve in the direction sought with a large enough effect in the repeat runs; an effect the other way counts as inactive or inconclusive; note: nearly all actives have a fitted effect of over 55% in size); settings: P450-Glo CYP2D6 enzyme, luciferin luminescence, 1 h; series mostly up to 57.4 µM
# Method in brief: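 P450-Glo CYP2D6 system: proluciferin substrate converted by enzyme to luciferin, read by luminescence proportional to activity. Enzyme-substrate mix with compound 10 min at room temperature, then NADPH regeneration 1 h before detection reagent.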
# [4] = target: Calcium and integrin-binding protein 1 (Homo sapiens) (UniProt Q99828); assay: Primary qHTS for Identification of Calcium Integrin Binding Protein 1 (CIB1) Competitor (AID 1508620); settings: CIB1-GST / FITC-alphaIIb peptide fluorescence polarization; series mostly up to 57.7 µM;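 note: GST tagged CIB1 binding a fluorescein labelled alphaIIb integrin peptide tracer; top concentration of the series differs between compounds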
# Method in brief: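 CIB1-GST (1 uM final) and compound incubated 15 min at room temperature before adding FITC-alphaIIb peptide tracer (100 nM final). Competition for binding read by fluorescence polarization (ex 480, em 540) after another 15 min at room temperature.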
# Calcium and integrin-binding protein 1 (Homo sapiens), sequence (Q99828 whole entry, looked up): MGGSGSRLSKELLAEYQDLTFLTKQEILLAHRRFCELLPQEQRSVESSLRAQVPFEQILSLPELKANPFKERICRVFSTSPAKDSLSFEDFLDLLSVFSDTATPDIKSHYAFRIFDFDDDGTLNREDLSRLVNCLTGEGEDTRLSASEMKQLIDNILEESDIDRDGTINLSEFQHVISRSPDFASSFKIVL
# Cytochrome P450 2D6 (Homo sapiens), sequence (P10635 whole entry, looked up): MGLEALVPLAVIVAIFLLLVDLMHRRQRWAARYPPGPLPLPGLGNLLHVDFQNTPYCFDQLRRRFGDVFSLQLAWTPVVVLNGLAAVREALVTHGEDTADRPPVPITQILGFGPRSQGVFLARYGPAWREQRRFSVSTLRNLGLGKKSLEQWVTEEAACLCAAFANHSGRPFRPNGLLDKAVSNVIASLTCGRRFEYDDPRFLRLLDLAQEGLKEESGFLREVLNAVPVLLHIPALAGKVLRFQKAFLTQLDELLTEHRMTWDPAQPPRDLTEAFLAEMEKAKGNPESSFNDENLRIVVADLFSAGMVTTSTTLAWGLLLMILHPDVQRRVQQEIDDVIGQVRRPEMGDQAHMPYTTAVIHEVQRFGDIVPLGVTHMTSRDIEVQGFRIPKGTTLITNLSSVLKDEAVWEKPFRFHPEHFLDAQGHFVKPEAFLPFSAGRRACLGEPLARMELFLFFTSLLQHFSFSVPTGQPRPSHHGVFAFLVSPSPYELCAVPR
compound,measurement,setting,value
CC(=O)OC(C)OC(=O)C(C)c1ccc(-c2ccccc2)c(F)c1 (stereo unspecified),outcome,[1],inactive
same,outcome,[2],inactive
CC[C@@H](c1ccc(F)c(F)c1)n1c(C(=O)OC)c(-c2ccno2)[nH]c1=S,Potency,[3],inactive
O=c1ccn(C2OC(CO)C(O)C2O)c(=O)[nH]1 (stereo unspecified),Potency,[4],inactive
C=C1CC[C@H]2[C@@](C)(CCC(O)[C@@]2(C)CO)[C@@H]1C/C=C(/C(=O)O)C(O)CO (stereo partly specified),Potency,[4],inactive
C[C@H]1[C@H](C)CC[C@]2(C(=O)O)CC[C@]3(C(=O)O)C(=CCC4[C@@]5(C)CC[C@H](O[C@@H]6O[C@H](C)[C@@H](O)[C@H](O)[C@H]6O)C(C)(C)C5CC[C@]43C)[C@H]12 (stereo partly specified),Potency,[4],inactive
CC(=O)O[C@@H]1[C@@H](OC(=O)/C=C/c2ccccc2)[C@H](C)O[C@@H](O[C@H]2[C@@H]3C=CO[C@@H](O[C@@H]4O[C@H](CO)[C@@H](O)[C@H](O)[C@H]4O)[C@@H]3[C@@]3(CO)O[C@@H]23)[C@@H]1OC(C)=O,Potency,[4],inactive
COc1ccccc1CC(C(=O)O)N(C)C(=O)c1ccccc1 (stereo unspecified),Potency,[4],inactive
CC1=C(CC(=O)O)c2cc(F)ccc2C1=Cc1ccc(S(C)(=O)=O)cc1,Potency,[4],inactive
C[C@H](NCc1ccc(OCc2ccccc2F)cc1)C(N)=O,Potency,[4],inactive
C=C[C@H]1[C@H](O[C@@H]2O[C@H](CO)[C@@H](O)[C@H](O)[C@H]2O)OC=C2C(=O)OCC[C@]21O,Potency,[4],inactive
CC1(CO)CC[C@]2(C(=O)O[C@@H]3O[C@H](CO)[C@@H](O)[C@H](O)[C@H]3O)CC[C@]3(C)C(=CCC4[C@@]5(C)CC[C@H](O[C@@H]6O[C@H](C(=O)O)[C@@H](O)[C@H](O)[C@H]6O)C(C)(C)C5CC[C@]43C)C2C1 (stereo partly specified),Potency,[4],inactive
CC(=O)c1c(C)cc(O)cc1O[C@@H]1O[C@H](CO)[C@@H](O)[C@H](O)[C@H]1O,Potency,[4],inactive
C[C@@H]1O[C@@H](O[C@H]2[C@H](O[C@H]3[C@H](O[C@H]4CC[C@@]5(C=O)C(CC[C@]6(C)C5CC=C5C7CC(C)(C)C[C@@H](O)[C@]7(C)CC[C@]56C)C4(C)C)O[C@H](C(=O)O)[C@@H](O)[C@@H]3O)OC[C@@H](O)[C@@H]2O)[C@H](O)[C@H](O)[C@H]1O (stereo partly specified),Potency,[4],inactive
C/C1=C\C[C@H](O[C@@H]2O[C@H](CO)[C@@H](O)[C@H](O)[C@H]2O)/C(C)=C/[C@H]2OC(=O)[C@H](C)[C@@H]2CC1,Potency,[4],inactive
CC(=O)OC[C@@]12[C@@H](OC(C)=O)C[C@@H](C)[C@](C)([C@@H]3C[C@H]4C=CO[C@H]4O3)[C@H]1CCC[C@]21CO1,Potency,[4],inactive
C=C(C(=O)OC)C1CCC2(C)C(O[C@@H]3O[C@H](CO)[C@@H](O)[C@H](O)[C@H]3O)CC(=O)C(C)C2C1O (stereo partly specified),Potency,[4],inactive
OC1COC(OCC2OC(OCCc3ccccc3)C(O)C(O)C2O)C(O)C1O (stereo unspecified),Potency,[4],inactive
O=C1[C@H](O[C@@H]2O[C@H](CO)[C@@H](O)[C@H](O)[C@H]2O)Oc2ccccc2N1O,Potency,[4],inactive
CC1(C)CCC2(C(=O)OC3OC(COC4OC(CO)C(O)C(O)C4O)C(O)C(O)C3O)CCC3(C)C(=CCC4C5(C)CCC(O)C(C)(C(=O)O)C5CCC43C)C2C1O (stereo unspecified),Potency,[4],inactive
CC(C)C(=O)O[C@@H]1[C@@H](O)[C@@H](O[C@H]2O[C@H](CO)[C@@H](O)[C@H](O)[C@H]2O)O[C@H](CO)[C@H]1O,Potency,[4],inactive
CC(=O)OCC1=C[C@H](O)[C@@H]2C(C(=O)O)=CO[C@@H](O[C@@H]3O[C@H](CO)[C@@H](O)[C@H](O)[C@H]3O)[C@H]12,Potency,[4],inactive
C[C@@H]1O[C@@H](O[C@H]2[C@H](OC(=O)[C@]34CCC(C)(C)C[C@H]3C3=CCC5[C@@]6(C)CC[C@H](O[C@@H]7O[C@H](CO[C@@H]8OC[C@H](O)[C@H](O)[C@H]8O)[C@@H](O)[C@H](O)[C@H]7O)C(C)(C)C6CC[C@@]5(C)[C@]3(C)C[C@H]4O)OC[C@@H](O)[C@@H]2O)[C@H](O)[C@H](O)[C@H]1O[C@@H]1OC[C@H](O)[C@H](O[C@@H]2OC[C@@H](O)[C@H](O)[C@H]2O)[C@H]1O (stereo partly specified),"activity change, negative = inhibition",[4],0.282% [at 12.4 µM]
COc1c(C)c2c(c(O)c1C/C=C(\C)CC/C=C(\C)CCC(=O)O)C(=O)OC2,Potency,[4],inactive
CC(C#N)C(C)O[C@@H]1O[C@H](CO)[C@@H](O)[C@H](O)[C@H]1O (stereo partly specified),Potency,[4],inactive
C[C@]1(O)CC[C@@H]2C(C(=O)O)=CO[C@@H](O[C@@H]3O[C@H](COC(=O)c4ccc(O)cc4)[C@@H](O)[C@H](O)[C@H]3O)[C@@H]21,Potency,[4],inactive
